Legend:
[1] = biological target: T1, Aspartate--tRNA(Asp/Asn) ligase (Mycobacterium tuberculosis (strain ATCC 25618 / H37Rv)) (UniProt P9WFW3); experiment: Assay for Asp RNA synthetase-1 from Mycobacterium tuberculosis; assay type: functional; set-up: scale not given: direction of the effect not stated beside the values; conditions: 30 µM; note: in the data most compounds retested in dose-response had high values
T1 sequence (whole entry): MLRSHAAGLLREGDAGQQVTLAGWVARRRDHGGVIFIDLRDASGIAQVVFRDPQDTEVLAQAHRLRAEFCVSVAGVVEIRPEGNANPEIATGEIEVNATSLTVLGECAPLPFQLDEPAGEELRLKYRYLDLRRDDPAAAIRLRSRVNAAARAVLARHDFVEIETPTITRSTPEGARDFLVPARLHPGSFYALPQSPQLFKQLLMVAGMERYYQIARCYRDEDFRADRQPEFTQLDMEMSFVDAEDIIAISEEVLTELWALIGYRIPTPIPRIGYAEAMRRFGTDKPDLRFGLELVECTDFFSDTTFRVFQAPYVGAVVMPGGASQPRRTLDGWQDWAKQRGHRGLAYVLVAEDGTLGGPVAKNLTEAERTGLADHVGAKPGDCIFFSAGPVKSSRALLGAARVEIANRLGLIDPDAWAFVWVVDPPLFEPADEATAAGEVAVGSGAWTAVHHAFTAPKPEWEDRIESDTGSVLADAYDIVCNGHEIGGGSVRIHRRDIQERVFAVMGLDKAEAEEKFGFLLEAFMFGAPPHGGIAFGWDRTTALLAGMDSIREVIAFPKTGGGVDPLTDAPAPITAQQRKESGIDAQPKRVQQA

[2] = biological target: Shiga toxin 2 (Escherichia coli O157:H7) (UniProt P09385+P09386); experiment: E. coli 0.157:H7 Shiga Toxin SOP - stx2 screening assay; assay type: functional; set-up: scale not given: direction of the effect not stated beside the values; conditions: 30 µM

SMILES | Percent Effect [1] [%] | Percent Effect [2] [%]
Cc1ccc(Cl)cc1N1CCC(CNC(=O)CCn2ccnn2)C1 (centres undefined) | 2.9 | -49.4
FC1(F)CCN(Cc2ccccn2)CC12CCN(c1cccnc1)C2 (centres undefined) | 1.08 | -6.96
COc1ccc(C(=O)NS(=O)(=O)c2ccc(C#N)cc2C(F)(F)F)cc1 | -0.26 | 8.91
O=C(Nc1cccnc1)[C@H]1C[C@@H]2CCN(c3nncs3)C[C@H]2O1 | -3.84 | -14
N#Cc1c(C2CC2)cc(-c2ccc(O)cc2)nc1N | -1.42 | 15.9
CC(=O)c1ccc(N2CCC(CO)(CCOc3ccccc3)CC2)nc1 | 0.327 | -31.2
Cc1nc(CC(=O)N2CCC[C@H]2c2nc(C(C)C)no2)cs1 | -2.23 | 4.58
O=C(NCCN1CCCCC1)c1nc2ccccc2c(=O)[nH]1 | -1.02 | -53.5
O=c1[nH][nH]cc1-c1ccnc(NCCN2CCCC2)n1 | 5.51 | -68.3
Cn1ncc2c1C(COCC1CC1)CN(Cc1nccs1)C2 (centres undefined) | 11.3 | -37.3
CCn1cnnc1C1CCN(C(=O)c2ccccc2OC)CC1 | -4.13 | 14.1
CC(O)CN1CCN(C(=O)c2cccn2Cc2ccncc2)CC1 (centres undefined) | -3.51 | 13.7
O=C1COC2(CCN(C(=O)c3ccco3)CC2)CN1Cc1cccnc1 | -2.62 | -14.9
Cn1cc(S(=O)(=O)N2CCCC2CC(=O)c2cccs2)cn1 (centres undefined) | 1.01 | -9.63
N#Cc1ccc(F)c(CN2CCCC2Cn2cnc3ccccc32)c1 (centres undefined) | -0.466 | 31.2
CN(CCC#N)C(=O)CCOc1cccc(F)c1 | -3.59 | -25.6
Cc1nccc(-c2cccc(NCC(=O)N3CCCCCCC3)c2)n1 | 1.07 | 18.8

Reference: ChEMBL document CHEMBL3988442, “University of Dundee, Small-Polar-MMV Screening Library” (2021)
